Experimental data from PubChem BioAssay.
Activity calls are given as the source filed them.

Tested on: Sonic hedgehog protein (Shh)
Assay: Sonic hedgehog microarray binding compounds – biochemical, small-molecule microarray, 635/667 nm fluorescence, primary screen (AID 1151);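 also: Shh protein binding to compounds spotted on small-molecule microarray slides; score combines spot fluorescence intensity with signal-to-noise across triplicate slides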
Details: 635 nm fluorescence, higher = more signal

SMILES	composite z-score
C#CCNC(/C=C/c1ccccc1)CO (centres undefined)	0.448
O=C1C2C=CC(C(O)C(c3ccccc3)c3ccccc3)N(Nc3ccc([N+](=O)[O-])cc3)C2C(=O)N1c1ccccc1 (centres undefined)	0.762
C=C(CCCC)/C(=C/C[C@@H](OC(=O)c1ccncc1)c1ccc(CO)o1)c1cnc2ccccc2c1	2.18
CCc1cccc(NC(=O)O[C@H]2[C@H](OC(=O)Nc3ccccc3)[C@@H](OC(=O)Nc3ccccc3)[C@@H](OC)O[C@@H]2CO)c1	1.72
C=CC[C@]1(C(=O)N2CCCCC2)N=C(c2ccc(OCCCO)cc2)O[C@H]1c1ccccc1N=[N+]=[N-]	0.377
C#C[C@H](O[Si](C#Cc1ccccc1)(C(C)C)C(C)C)c1ccccc1	-0.154
CCOC(=O)C1=CC[C@@H](c2ccccc2)N(S(=O)(=O)c2ccc(C)cc2)[C@H]1C	0.747
O=C(N1CCCCC1)[C@@]1(CCS(=O)(=O)c2ccccc2)N=C(c2ccc(OCCCO)cc2)O[C@H]1c1ccccc1	-0.442
CC(C)(C)OC(=O)CC[C@]1(C(=O)N2CCCCC2)N=C(c2ccc(OCCCO)cc2)O[C@H]1c1ccccc1	1.19
N#Cc1ccc(NN2C(C(O)CCc3ccccc3)C=CC3C(=O)N(c4ccccc4)C(=O)C32)cc1 (centres undefined)	-0.0548
Cc1ccc(S[C@]2(C(=O)NC3CC3)CC(=O)N(Cc3cc(C(F)(F)F)cc(C(F)(F)F)c3)[C@@H]2c2ccc(CO)cc2)cc1	1.38
C#CCCCON=C1C[C@@H](O)[C@@H](O)[C@@H]2[C@@H]3C(=O)N(Cc4ccc5c(c4)OCO5)C(=O)[C@@H]3CC[C@@H]12	0.9
Cc1ccc(S(=O)(=O)N2[C@@H](c3ccccc3)C(C(=O)O)=CC[C@H]2c2ccccc2)cc1	-0.497

Tested on: not listed separately
Assay: optical density shifts of acrAB sulA E. coli – strain DRC41, OD650, 48 h, E. coli filamentation inducer project, primary screen (AID 1152);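 also: E. coli MC1000 strain DRC41 lacking acrAB efflux pump and sulA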
Details: higher = more signal, called active from +8 up or from −8 down

SMILES	z-score
COc1cc(CO)cc(I)c1O[C@H]1C=C(C(=O)NCCO)C[C@@H](N(CC2CCCCC2)C(=O)c2cc3ccccc3oc2=O)[C@@H]1O	2.01 (inactive)
C=C(CCCC)/C(=C/C[C@@H](OC(=O)c1ccncc1)c1cccc(OCCO)c1)c1cc(C(=O)OC)ccc1OC	1.37 (inactive)
C=CCC(OC(C)=O)[C@@H]1[C@@H](N(Cc2ccc(-c3ccccc3)cc2)C(=O)c2ccc(-c3ccccc3)cc2)c2cc(OCCCO)ccc2N1C(=O)Cc1ccc(OC)cc1 (some centres undefined)	-0.685 (inactive)
CC(=O)NCCCC[C@@H]1NC(=O)[C@H]2C[C@@H](C(=O)NCCCCCCN(C)C)[C@@H](c3ccc(O)cc3)N2C1=O	-0.233 (inactive)
Cc1ccc(S[C@]2(C(=O)NC(C)C)CC(=O)N(C3Cc4ccccc4C3)[C@@H]2c2ccc(CO)cc2)cc1	-0.415 (inactive)
Cc1ccc(N2C(=O)c3ccccc3[C@](C)(C(=O)NCC(C)C)[C@@H]2c2ccc(CO)cc2)nc1	-0.262 (inactive)
[N-]=[N+]=NCc1ccccc1C[C@]1(C(=O)N2CCCCC2)N=C(c2ccc(OCCCO)cc2)O[C@H]1c1ccccc1CN=[N+]=[N-]	-0.481 (inactive)
C=C(CCCC)/C(=C/C[C@H](OC(=O)c1ccncc1)c1cccc(OCCO)c1)c1cc(C(=O)OC)ccc1OC	1.93 (inactive)
O=C(CS)NCCCCCCNC(=O)[C@@H]1C[C@@H]2C(=O)N[C@@H](Cc3ccccc3)C(=O)N2[C@@H]1c1ccc(O)cc1	0.706 (inactive)
C=C(CCCC)C(=O)CC[C@@H](OC(=O)c1cccnc1)c1cccc(OCCO)c1	0.381 (inactive)
COc1ccc([C@H]2C[C@H]3C(Br)=C[C@]2(OC)C(=O)[C@]32CO2)cc1	-0.882 (inactive)
C=C(C(=O)CC[C@H](OC(=O)c1ccccc1-c1ccccc1C(=O)O)c1ccc(CO)o1)C(C)C	-0.748 (inactive)
C#CCCCON=C1C[C@@H](O)[C@@H](O)[C@@H]2[C@@H]3C(=O)N(Cc4ccc5c(c4)OCO5)C(=O)[C@@H]3CC[C@H]12	0.324 (inactive)
COC(=O)c1ccc(C#CC(NP(=O)(c2ccccc2)c2ccccc2)c2ccccc2)cc1 (centres undefined)	-0.817 (inactive)
CCOC(=O)C1=CC[C@@H](c2ccc(-c3ccc(OCc4ccccc4)cc3)c(OC)c2)N(S(=O)(=O)c2ccc(C)cc2)[C@H]1c1ccccc1	-0.0232 (inactive)
CC(c1ccccc1)C(O)C1C=CC2C(=O)N(C)C(=O)C2N1N(c1ccccc1)c1ccccc1 (centres undefined)	-1.04 (inactive)
C=C[C@H](OC)[C@@H](OC(=O)Nc1ccc(SC)cc1)c1ccc(O)c(F)c1	0.738 (inactive)
C=C(CCCC)C(=O)CC[C@@H](OC(C)=O)c1ccccc1OCCO	0.377 (inactive)

SMILES	z-score
CC(=O)NCCCC[C@@H]1NC(=O)[C@H]2C[C@@H](C(=O)NCCCCCCN(C)C)[C@@H](c3cccc(OCCO)c3)N2C1=O	-0.179 (inactive)
CCCC=C(CCC)[C@@H](NS(=O)(=O)c1cccc(C(F)(F)F)c1)c1ccc(C(=O)OC)cc1	-0.77 (inactive)
O=C(NCc1ccccc1)[C@@]1(Cc2ccccc2)COC(c2ccc(OCCCO)cc2)=N1	-0.65 (inactive)
[N-]=[N+]=NCc1ccccc1[C@H]1OC(c2ccc(OCCCO)cc2)=N[C@@]1(Cc1ccccc1N=[N+]=[N-])C(=O)NCc1ccccc1	-0.258 (inactive)
NC(=O)NCC#Cc1ccc2c(c1)[C@]1(C(=O)N2)[C@H](C(=O)N2CCCCCCC2)[C@H]2C(=O)O[C@H](c3ccccc3)[C@H](c3ccccc3)N2[C@@H]1c1ccccc1OCCO	1.43 (inactive)
C#CCNC(/C=C/c1ccccc1)CO (centres undefined)	-0.759 (inactive)
O=C1C2C=CC(C(O)C(c3ccccc3)c3ccccc3)N(Nc3ccc([N+](=O)[O-])cc3)C2C(=O)N1c1ccccc1 (centres undefined)	-0.344 (inactive)
C=C(CCCC)/C(=C/C[C@@H](OC(=O)c1ccncc1)c1ccc(CO)o1)c1cnc2ccccc2c1	0.583 (inactive)
CCc1cccc(NC(=O)O[C@H]2[C@H](OC(=O)Nc3ccccc3)[C@@H](OC(=O)Nc3ccccc3)[C@@H](OC)O[C@@H]2CO)c1	0.172 (inactive)
C=CC[C@]1(C(=O)N2CCCCC2)N=C(c2ccc(OCCCO)cc2)O[C@H]1c1ccccc1N=[N+]=[N-]	0.297 (inactive)
C#C[C@H](O[Si](C#Cc1ccccc1)(C(C)C)C(C)C)c1ccccc1	-0.0719 (inactive)
CCOC(=O)C1=CC[C@@H](c2ccccc2)N(S(=O)(=O)c2ccc(C)cc2)[C@H]1C	-1.29 (inactive)
O=C(N1CCCCC1)[C@@]1(CCS(=O)(=O)c2ccccc2)N=C(c2ccc(OCCCO)cc2)O[C@H]1c1ccccc1	0.646 (inactive)
CC(C)(C)OC(=O)CC[C@]1(C(=O)N2CCCCC2)N=C(c2ccc(OCCCO)cc2)O[C@H]1c1ccccc1	0.978 (inactive)
N#Cc1ccc(NN2C(C(O)CCc3ccccc3)C=CC3C(=O)N(c4ccccc4)C(=O)C32)cc1 (centres undefined)	-0.487 (inactive)
Cc1ccc(S[C@]2(C(=O)NC3CC3)CC(=O)N(Cc3cc(C(F)(F)F)cc(C(F)(F)F)c3)[C@@H]2c2ccc(CO)cc2)cc1	0.537 (inactive)
C#CCCCON=C1C[C@@H](O)[C@@H](O)[C@@H]2[C@@H]3C(=O)N(Cc4ccc5c(c4)OCO5)C(=O)[C@@H]3CC[C@@H]12	0.741 (inactive)
Cc1ccc(S(=O)(=O)N2[C@@H](c3ccccc3)C(C(=O)O)=CC[C@H]2c2ccccc2)cc1	-1.57 (inactive)
